The full ranking holds about 16,000 sequences; the median of “e-score” is about -0.044, and the highest 2% start at about 0.38. Only a selection was taken, and the highest values are over-represented in it overall.
Target: T1, GST-NbGlk1(82-244) (Nicotiana benthamiana)
T1 chain: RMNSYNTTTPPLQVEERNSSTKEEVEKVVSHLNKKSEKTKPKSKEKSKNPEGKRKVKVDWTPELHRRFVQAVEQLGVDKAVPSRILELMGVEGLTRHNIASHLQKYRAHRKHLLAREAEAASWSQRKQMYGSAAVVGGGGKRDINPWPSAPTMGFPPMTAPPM
Experiment: protein-binding microarray; NbGlk1 is a Golden2-like transcription factor of Nicotiana benthamiana; high values mean tight binding
Details: protein: recombinant; tags: GST (pTH6838); dsDNA, one strand shown

Sequence	binding signal [E-score]
AGATTTTA	0.414 ± 0.0235
ATTACAAC	0.257 ± 0.0217
AAGAAAAT	0.34 ± 0.023
AATATTCG	0.258 ± 0.049
AAGGAGAT	0.261 ± 0.0685
AATCTGAT	0.414 ± 0.0225
ATCGCGCA	0.358 ± 0.0372
AAAAATCT	0.4495 ± 0.00385
ATCAGAAG	0.24 ± 0.0447
ATTTGTAC	0.228 ± 0.0254
AAGATCGT	0.291 ± 0.0157
CAAATCAC	0.272 ± 0.0674
AAGATCTA	0.356 ± 0.00732
AGATACGC	0.422 ± 0.0238
ATGATTCC	0.306 ± 0.0505
AAATCTCT	0.392 ± 0.0226
AGATCCTA	0.314 ± 0.00874
ATCCGGAT	0.422 ± 0.0228
ATATACAG	0.262 ± 0.0848
AAATATTA	0.313 ± 0.0186
ACAAAAAT	0.238 ± 0.045
AGATATAG	0.225 ± 0.0489
AATCTACC	0.404 ± 0.00847
ATTACGGC	0.278 ± 0.0482
ATATTGGA	0.241 ± 0.0475
AAATCTGG	0.466 ± 0.00695

Sequence	binding signal [E-score]
ACGCAATA	0.2818 ± 0.000398
ATTTTCCA	0.294 ± 0.00656
ATCATAGA	0.214 ± 0.00111
ATATTTTA	0.311 ± 0.0242
AATCCCCG	0.362 ± 0.0401
AGGAAAAT	0.226 ± 0.0215
ATTTCGAA	0.316 ± 0.0613
AAAATTAC	0.203 ± 0.0427
AAATTACA	0.281 ± 0.0554
AGATACGG	0.372 ± 0.019
ATATTTCA	0.302 ± 0.00721
ATCCGTGA	0.236 ± 0.116
ATCCTCAT	0.212 ± 0.0808
ATCAGATA	0.311 ± 0.0291
ACAGATTG	0.359 ± 0.0598
ATAATCAC	0.214 ± 0.0373
AAAATCGG	0.363 ± 0.0144
ATCAGAAT	0.275 ± 0.0769
AATCGCAT	0.274 ± 0.0414
AAAGATCT	0.38 ± 0.023
AATCCGAG	0.384 ± 0.0199
AAATCGCG	0.4246 ± 0.00159
AACAATCT	0.244 ± 0.0358
AATCGCGA	0.376 ± 0.0188
ATCTTTAG	0.26 ± 0.0391
ATATCGGA	0.369 ± 0.015

Sequence	binding signal [E-score]
ACAAATCC	0.337 ± 0.0192
ATATCTGA	0.399 ± 0.00857
CAAATTAC	0.275 ± 0.0131
ATCTCACC	0.317 ± 0.00666
AATCCGTA	0.337 ± 0.0439
AGTGTAAT	0.362 ± 0.0129
AAATCGGC	0.302 ± 0.0126
ATTCCCAA	0.344 ± 0.0159
ATTCGCCA	0.278 ± 0.00941
AATATTAC	0.235 ± 0.084
AGAATTCT	0.299 ± 0.0757
AATCAGTA	0.268 ± 0.0701
AATCTCAG	0.428 ± 0.00714
AATCTCTA	0.3774 ± 0.00278
AATCTCCA	0.389 ± 0.05
AGATCCCC	0.378 ± 0.0125
AAGATCTT	0.399 ± 0.0153
AACGGAAT	0.285 ± 0.0635
AGTGATTC	0.282 ± 0.0766
AGTGATAT	0.298 ± 0.0207
ATTCGCAG	0.292 ± 0.0538
ATTTAAGA	0.236 ± 0.0208
AAATATCC	0.42 ± 0.011
ATCTATGA	0.247 ± 0.0113
AGTATCCA	0.265 ± 0.00779
AAATCACA	0.349 ± 0.00405

Sequence	binding signal [E-score]
ATCCGCCA	0.254 ± 0.0406
ATCTATAC	0.231 ± 0.121
ATCTGTGA	0.344 ± 0.0977
ACAATATC	0.3871 ± 0.00293
CACGGATA	0.231 ± 0.0138
AGATTCCT	0.4552 ± 0.00311
ATAATCGA	0.216 ± 0.00243
ATTACACA	0.31 ± 0.0413
AATCTGAG	0.415 ± 0.0436
ATCTCCTG	0.3116 ± 0.00208
AAATCTAT	0.419 ± 0.0237
CACAAATC	0.274 ± 0.0179
AGAATCCG	0.4779 ± 0.0039
ACTGCGAT	0.208 ± 0.0497
CAGATTTA	0.276 ± 0.0107
CACAATCA	0.27 ± 0.109
AATCTTGA	0.3773 ± 0.0026
AAAATCGT	0.39 ± 0.0061
AAGGGGAT	0.203 ± 0.0242
AAATCATA	0.343 ± 0.0134
AATCGATT	0.353 ± 0.0155
AGAGATCG	0.303 ± 0.0386
ACTGGAAT	0.256 ± 0.0159
ATCTTGGG	0.216 ± 0.0663
ATCCTCCG	0.257 ± 0.0282
ATTACGTA	0.354 ± 0.0309

Sequence	binding signal [E-score]
AAAATCCG	0.446 ± 0.00893
AAGGGAAT	0.259 ± 0.00401
CAAATCCA	0.3792 ± 0.00132
AAGATTGT	0.297 ± 0.0412
ATCTGGAA	0.351 ± 0.0575
AGATCCTC	0.387 ± 0.0145
AGAGATTC	0.434 ± 0.028
ATTTATTG	0.216 ± 0.0481
ATGGCAAT	0.237 ± 0.0667
AATCAGGC	0.2903 ± 0.0023
ATGGATTA	0.326 ± 0.0123
AATATTGC	0.225 ± 0.0215
AATCCCCA	0.346 ± 0.00463
AACACAAT	0.213 ± 0.0479
AAATCTCC	0.439 ± 0.00952
ATATCTTC	0.412 ± 0.0234
AATAATCT	0.276 ± 0.0304
ATCACGAT	0.29 ± 0.0315
ACGATCGC	0.252 ± 0.0832
ATATAAAA	0.212 ± 0.0169
ATTTTCGG	0.237 ± 0.0617
ATTTTCCC	0.304 ± 0.0203
ATCCGGCA	0.253 ± 0.0503
AAAATTCC	0.201 ± 0.0158
ACAGATAT	0.415 ± 0.0135
ACTGAAAT	0.278 ± 0.0182
